# In the library only some 18% were active in any assay of this set; here they are far more common.
# IL1B secr inh: qHTS for Inhibitors of Inflammasome Signaling: IL-1-beta AlphaLISA Primary Screen | actives 4.7% (n = 360,000) | THP-1 LPS/ATP IL-1B secretion, AlphaLISA, 16 h; stronger effect = lower value | activity change, % at 57.5 µM; in the data active = activity change below about -50%; inconclusive = mostly about -30% to -49%
#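 THP-1 cells pretreated 1 hr with compounds (up to 57.5 uM final), then stimulated with LPS (250 ng/mL final) plus ATP (1.25 mM final); secreted IL-1B measured by AlphaLISA after 16 hr, decreased signal indicating inhibition.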
# HepG2 viability: qHTS for Inhibitors of TGF-b: Cytotox Counterscreen | AID 588856, 2011 | actives 0.76% (n = 410,000) | HepG2 CAGA-GFP viability, ATP luminescence, 18 h | Potency, µM (doses to about 46.1 µM), actives largely listed as cytotoxic
#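 HepG2 CAGA-GFP cells (1000/well, DMEM with 1% FBS) received compound, then TGF-beta at 500 pg/mL final, and were incubated 18 hours at 37 degrees C. Viability was read by CellTiter-Glo luminescence. Media-only wells were set as complete cell-killing and DMSO as no toxicity.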
# DT40 TDP1 no CPT: qHTS for Inhibitors of human tyrosyl-DNA phosphodiesterase 1 (TDP1): qHTS in cells in absence of CPT; DT40 Tdp1-/- hTDP1 cells, no CPT, ATP luminescence, 48 h; Potency, µM (highest dose often 46.2 µM), most hits filed as inhibitors; actives 15% (n = 420,000); also: nearly all actives have a fitted effect of over 55% in size
#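 Stably hTDP1-transfected Tdp1-null chicken DT40 cells were treated with library compounds minus camptothecin and grown for at least 48 hr at 37 °C, after which cellular ATP was quantified by luminescence.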
# TDP1 cell CPT: qHTS for Inhibitors of human tyrosyl-DNA phosphodiesterase 1 (TDP1): qHTS in cells in presence of CPT. chicken DT40 Tdp1-/-;hTDP1 cells + 20 nM CPT, ATP luminescence, 48 h. actives 12% (n = 420,000). AID 686979, 2013. Potency, µM (highest dose often 46.2 µM), usual class: inhibitors; also: nearly all actives have a fitted effect of over 55% in size
#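 Cell growth measured by CellTiter-Glo luminescence after a minimum 48 h, 37 C compound exposure with 20 nM CPT in Tdp1-knockout DT40 cells stably expressing hTDP1, seeded 400/well; qHTS titration format.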
# TDP1 inh: qHTS Assay for Inhibitors of Tyrosyl-DNA Phosphodiesterase (TDP1). Tyrosyl-DNA phosphodiesterase 1 (Homo sapiens), Q9NUW8. recombinant TDP1, AlphaScreen DNA substrate cleavage. Potency, µM (highest dose often 130 µM), actives largely listed as inhibitors. actives 0.28% (n = 350,000). AID 485290, 2010; also: nearly all actives have a fitted effect of over 40% in size
# Target sequence (Q9NUW8 whole entry, looked up): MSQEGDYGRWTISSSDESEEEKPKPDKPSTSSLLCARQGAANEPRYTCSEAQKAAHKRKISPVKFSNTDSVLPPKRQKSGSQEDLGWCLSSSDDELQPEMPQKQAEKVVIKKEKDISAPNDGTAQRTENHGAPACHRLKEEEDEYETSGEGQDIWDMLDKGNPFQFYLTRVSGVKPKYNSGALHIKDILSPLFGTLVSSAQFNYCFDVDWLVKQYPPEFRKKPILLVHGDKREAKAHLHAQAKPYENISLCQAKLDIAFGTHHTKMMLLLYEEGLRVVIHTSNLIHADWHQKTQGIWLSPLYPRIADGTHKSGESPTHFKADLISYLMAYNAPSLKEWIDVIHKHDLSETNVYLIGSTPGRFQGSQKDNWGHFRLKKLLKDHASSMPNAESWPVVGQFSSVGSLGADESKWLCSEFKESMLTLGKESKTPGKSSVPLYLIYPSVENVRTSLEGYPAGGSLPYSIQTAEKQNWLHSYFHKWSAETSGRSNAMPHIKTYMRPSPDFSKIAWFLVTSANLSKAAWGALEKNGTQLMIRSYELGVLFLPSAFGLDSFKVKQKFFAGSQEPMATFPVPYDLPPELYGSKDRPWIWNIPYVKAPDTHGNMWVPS
#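 Recombinant human Tdp1 (E. coli-expressed, 1 nM final) preincubated with compounds 15 min at room temperature, then 5'-biotin/3'-phosphotyrosine-FITC DNA substrate (15 nM final) added for 5 min. AlphaScreen beads (10 ug/ml final) added 10 min; cleavage lowers signal.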
# TGFb inhibitor: qHTS for Inhibitors of TGF-b; actives 1.2% (n = 410,000); AID 588855, 2011; Potency, µM (highest dose often 46.1 µM), hits mostly inhibitors; HepG2 CAGA-GFP TGF-b/SMAD3 reporter, GFP fluorescence, 18 h; TGF-beta stimulated, 500 pg/mL final; also: nearly all actives have a fitted effect of over 65% in size
#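 Smad-responsive CAGA-GFP expression was quantified in HEPG2 cells exposed to compounds and 500 pg/mL final TGF-beta for 18 h at 37 degrees C; unstimulated wells defined full inhibition.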
# Hits are given with their value; . = inactive; ? = inconclusive; / = no result given; [ ] = dose if it differs, or a comment. Unless noted, calls follow the shape of the dose curve; as a rule, active = well fitted curve in the direction sought with a large enough effect; inconclusive = small, poorly fitted or top-dose-only effect, or another doubt; inactive = no such curve, though single readings can be large; an effect the other way counts as inactive or inconclusive.
SMILES,IL1B secr inh,HepG2 viability,DT40 TDP1 no CPT,TDP1 cell CPT,TDP1 inh,TGFb inhibitor
Cc1ccc(C)c(S(=O)(=O)N2CCCCC2CCNC(=O)C(=O)NCc2ccccc2)c1 (centres undefined),.,.,18.4µM,23.1µM,.,?
CC(=O)c1cccc(NC(=O)C2C3C=CC(C3=C(c3ccccc3)c3ccccc3)C2C(=O)O)c1 (centres undefined),.,.,.,.,.,.
O=C(CCN1C(=O)/C(=C\c2ccccc2Cl)SC1=S)Nc1cccnc1,-52,.,?,.,.,.
O=C(/C=C/c1ccc2c(c1)OCO2)NCCS(=O)(=O)N1CCN(c2ccccc2)CC1,.,.,?,.,/,.
CNC(=S)N1CCN(c2nc(-c3cccc(OC)c3)cs2)CC1,.,.,?,?,/,.
CCCCCC(O)c1ccc([C@H]2CCC(=O)[C@@H]2CCCCCCC(=O)O)cc1 (some centres undefined),/,/,/,/,.,/
COc1ccc(N(Cc2cc3ccc(C)cc3[nH]c2=O)C(=O)C2CCCO2)cc1 (centres undefined),.,.,.,.,/,.
COC(=O)c1ccc(NC(=S)NCCc2ccc(OC)cc2)cc1,.,.,3.7µM,?,.,.
COc1ccc(-c2csc3ncnc(N4CCN(c5ccccc5[N+](=O)[O-])CC4)c23)cc1,.,.,18.4µM,?,.,.
COC(=O)c1scc(-c2ccccc2)c1S(=O)(=O)Nc1cccc(C)c1C,/,.,26µM,?,.,?
CC(C)(C)c1ccc(NC(=O)c2ccsc2)cc1,?,.,23µM,?,.,.
CN(C)C(=O)c1ccc(-c2cncnc2NCc2cccs2)cc1,/,/,.,.,28µM,/
CCCOc1ccc(CNC(=O)Cn2c(=O)oc3ccccc32)cc1,.,.,?,?,.,.
CC(=O)Nc1cccc(-c2cn3ccccc3n2)c1,.,.,.,.,.,.
O=C(COc1ccc2c3c(c(=O)oc2c1)CCC3)Nc1ccc(CCO)cc1,-53.0,.,.,.,39.8µM,.
CCOc1ccc(Cl)cc1-c1cc(C(=O)NC2CCCCC2)[nH]n1,.,.,16µM,18µM,/,.
COc1ccc(C(=O)O/N=C(\N)Cc2ccc(Cl)cc2)cc1OC,-54.1,.,20.6µM,16.4µM,.,.
Cc1ccc(NC(=O)c2ccco2)c(NC(=O)c2ccccc2)c1,.,.,.,.,/,.
CCS(=O)(=O)Nc1cccc(-c2ccc3nnc(-c4cccnc4)n3n2)c1,-54,.,?,21µM,.,?
O=C(NCc1cc(Cl)cc(Cl)c1)c1ccc2sc([C@@H]3O[C@H](CO)[C@H](O)[C@H](O)[C@H]3O)nc2c1,.,.,.,.,/,.
N#Cc1c(N)n(-c2ccc(N)cc2)c2nc3ccccc3nc12,.,.,.,.,.,.
CC(C)(C)C1CCc2nc(NC(=O)Cc3ccccc3)sc2C1 (centres undefined),/,.,?,?,.,?
O=C(O)c1ccccc1C(=O)c1ccc2c(c1)CCC2,.,.,.,.,/,.
CCOC(=O)c1scc(-c2ccc(C)cc2)c1S(=O)(=O)Nc1cc(OC)ccc1OC,/,.,3.7µM,9.2µM,.,.
Cc1ccc(NC(=O)CNCc2cccs2)cc1Br,.,.,.,.,/,.
SMILES,IL1B secr inh,HepG2 viability,DT40 TDP1 no CPT,TDP1 cell CPT,TDP1 inh,TGFb inhibitor
O=C1CSC(=S)N1N=Cc1c(O)ccc2ccccc12,.,.,13µM,20.6µM,/,?
O=C(NNC(=S)NCc1ccc(Cl)cc1)c1ccc2c(c1)OCO2,.,.,.,.,.,?
COC(c1ccccc1)c1nnc(CCC(=O)N(C)CCCC2CCCC2)o1 (centres undefined),.,.,.,?,.,.
CC1=C(C(=O)OC(C)C)C(c2cccs2)C(C(=O)OC(C)C)=C(C)N1,-72.5,.,11.6µM,?,.,17.8µM
Cc1cc(C(=O)COC(=O)c2ccccc2O)c(C)n1Cc1cccs1,?,.,14.6µM,?,.,.
CC1NC(=O)NC1CCCCCC(=O)Nc1ccc(F)cc1 (centres undefined),-96.9,.,.,.,.,.
CCc1nc2ccc(C(=O)N(C)Cc3ccco3)cn2c1N(C)Cc1ccc(OC)cc1,?,.,?,?,/,.
CCCOc1ccc(NC(=O)CC2C(=O)N(CC)C(=S)N2CCCN2CCN(Cc3ccccc3)CC2)cc1 (centres undefined),-100,.,15µM,15µM,.,?

# Screening data as filed in PubChem.
